# Experimental data: PubChem BioAssay (NCI)
# This is part of a sample that, as a whole, favours compounds with a hit. Of some 83,000 tested, about 20% had one in any assay.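 Single-concentration screen, 48 h exposure, 96-well plates. Endpoint: percent growth. Below 10 = active.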 Values without a mark were called inactive. Active and inactive are the calls of the source.
# Tests used:
# Assay in all cases: NCI-60 one-dose screen, 48 h (100 = growth as untreated, 0 = no growth, -100 = all killed)
# Settings in all cases: 10 µM unless noted
# NCI-H23 lung = system: NCI-H23 lung
# NCI-H226 lung = system: NCI-H226 lung
# NCI-H322M lung = system: NCI-H322M lung
# HOP-62 NSCLC = system: HOP-62 NSCLC
# NCI-H460 lung = system: NCI-H460 lung
# HOP-92 NSCLC = system: HOP-92 NSCLC
# NCI-H522 lung = system: NCI-H522 lung
# A549/ATCC NSCLC = system: A549/ATCC NSCLC
# 786-0 renal = system: 786-0 renal
# COLO 205 colon = system: COLO 205 colon
# DU-145 prostate = system: DU-145 prostate
# MALME-3M melanoma = system: MALME-3M melanoma
# MDA-MB-231 breast = system: MDA-MB-231 breast
# SF-268 CNS = system: SF-268 CNS
# SF-295 CNS = system: SF-295 CNS
# SF-539 CNS = system: SF-539 CNS
# UACC-257 melanoma = system: UACC-257 melanoma
# M14 melanoma = system: M14 melanoma
# K-562 leukemia = system: K-562 leukemia
# RXF 393 renal = system: RXF 393 renal
Structure (SMILES),growth (NCI-H23 lung),growth (NCI-H226 lung),growth (NCI-H322M lung) [%],growth (HOP-62 NSCLC) [%],growth (NCI-H460 lung) [%],growth (HOP-92 NSCLC),growth (NCI-H522 lung),growth (A549/ATCC NSCLC) [%],growth (786-0 renal) [%],growth (COLO 205 colon) [%],growth (DU-145 prostate) [%],growth (MALME-3M melanoma) [%],growth (MDA-MB-231 breast) [%],growth (SF-268 CNS),growth (SF-295 CNS) [%],growth (SF-539 CNS) [%],growth (UACC-257 melanoma) [%],growth (M14 melanoma) [%],growth (K-562 leukemia),growth (RXF 393 renal)
Cc1sc2c(c1C)C(c1ccc(Cl)cc1)=N[C@@H](CC(=O)OC(C)(C)C)c1nnc(C)n1-2,28.5%,71.8%,37.3,36.8,39.9,21.2%,2.71% (active),37.9,46,19.3,57,57,42.8,51%,37.6,37.5,58.1,43,–,–
O=[N+]([O-])c1cnc[nH]1,103%,105%,121,106,108,93.7%,–,103,112,119,116,112,101,106%,104,110,103,–,123%,128%
N#CC1(C#N)C(c2ccc(N(CCCl)CCCl)cc2)OC23CCCCC2C1(C#N)C(=N)O3 (stereo not given),61.5%,9.15% (active),94.2,89.2,30.1,88.5%,80.2%,97.3,88.6,104,56.4,96.9,95.3,69.6%,108,85,87.9,93.9,–,73.9%
CCC(CC)CC1(C)CC2(C)CCOC2OO1 (stereo not given),102%,99%,109,97.9,108,96.2%,90.9%,98.9,101,118,107,112,100,110%,101,99.1,98,115,–,111%
COc1cccc2c1c(C(=O)C(=O)Nc1ccn[nH]1)cn2Cc1ccc(F)cc1,96.4%,76.4%,97.8,103,77.6,87%,96.8%,86.3,92.4,103,104,112,109,100%,143,99.5,104,101,–,99.8%
ClCCN(CCCl)c1ccc(-n2cnc3c(Cl)ncnc32)cc1,-69% (active),97.5%,58.7,87,47.8,-1.92% (active),-76.9% (active),85.2,106,65.8,21.9,–,62.9,-11.9% (active),87,115,49.7,33.3,-2.07% (active),-57.2% (active)
COP(=S)(N1CC1)N1CC1,101%,98.6%,100,94.1,107,98.6%,103%,133,105,106,123,105,93,112%,104,94.3,147,99.5,–,114%
CCCCN(CCCC)P(=O)(Oc1ccccc1)Oc1ccccc1,53.7%,73.9%,85.1,85.8,59.9,48.3%,37.9%,49,75,75.2,–,119,69.3,84%,64.5,100,70.4,52.3,46.2%,55.8%
